# G9a block = qHTS Assay for Inhibitors of Histone Lysine Methyltransferase G9a; Histone-lysine N-methyltransferase EHMT2 (Homo sapiens), Q96KQ7; G9a H3K9 monomethylation, AlphaScreen, 2 h; Potency, µM (doses to about 102 µM), usual class: inhibitors; 350,000 compounds, 8.8% hits; AID 504332, 2011; further: nearly all actives have a fitted effect of over 75% in size
# Target sequence (Q96KQ7 913-1193 limits assumed): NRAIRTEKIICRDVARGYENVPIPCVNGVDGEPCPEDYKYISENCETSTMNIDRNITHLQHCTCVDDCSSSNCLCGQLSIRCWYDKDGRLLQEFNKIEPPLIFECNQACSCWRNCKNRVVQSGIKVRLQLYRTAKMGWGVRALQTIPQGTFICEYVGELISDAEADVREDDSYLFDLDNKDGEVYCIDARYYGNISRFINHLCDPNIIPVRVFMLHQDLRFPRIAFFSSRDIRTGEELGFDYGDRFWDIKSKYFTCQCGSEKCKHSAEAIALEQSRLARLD
#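 Compounds were preincubated with 20 nM G9a for 15 min, after which biotinylated H3K9 peptide (500 nM) and SAM (20 uM) started a 2 h room-temperature reaction. Monomethylated product was quantified by antibody-based AlphaScreen chemiluminescence.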
# Tau fluor counter = Counterscreen qHTS for Inhibitors of Tau Fibril Formation, Fluorescence Polarization. tau K18 P301L Alexa594 fluorescence, heparin fibrillization. 280,000 compounds, 0.93% hits. Potency, µM (top dose mostly 57.7 µM); further: nearly all actives have a fitted effect of over 55% in size
#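 Human K18 P301L tau (15 uM unlabeled plus 0.24 uM Alexa 594-labeled, final) in 100 mM sodium acetate pH 7 was mixed with compound and 20 uM heparin and incubated 6 hr at 37 C.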
# Tau fibril FP = qHTS for Inhibitors of Tau Fibril Formation, Fluorescence Polarization; K18 P301L tau heparin fibrillization, Alexa594 FP, 6 h; Microtubule-associated protein tau (Homo sapiens), P10636; Potency, µM (titrated, usually from 57.7 µM), actives largely listed as inhibitors; 280,000 compounds, 0.39% hits; AID 1468, 2008; further: nearly all actives have a fitted effect of over 55% in size
# Target sequence (P10636 561-689 P618L limits assumed): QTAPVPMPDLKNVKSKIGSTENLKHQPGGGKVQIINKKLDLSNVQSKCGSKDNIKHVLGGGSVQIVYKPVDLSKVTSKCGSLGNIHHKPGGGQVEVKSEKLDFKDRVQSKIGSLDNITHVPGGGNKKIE
#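 Quantitative HTS format: compounds meet 15 uM recombinant K18 P301L tau and Alexa 594-tau tracer in 100 mM sodium acetate pH 7; 20 uM heparin triggers fibrillization at 37 C over 6 hr; FP gives the signal.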
# Sfp inh = qHTS Assay for Inhibitors of Bacillus subtilis Sfp phosphopantetheinyl transferase (PPTase); AID 1490, 2009; Biochemical Sfp PPTase activity, qHTS; 4'-phosphopantetheinyl transferase ffp (Bacillus subtilis), Q9F4F7; Potency, µM, most hits filed as inhibitors; 310,000 compounds, 3.5% hits;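 further: the enzyme is Sfp with the accession as filed and its product quenches rhodamine fluorescence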
#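 Sfp 15 nM + cpd, 15 min RT; start w/ rhodamine-CoA 5 uM, BHQ-2-YbbR 12.5 uM (final); 50 mM Hepes pH 7.6, 10 mM MgCl2, 0.01% NP-40, 0.01% BSA; read 525/598 nm at 0 and 30 min.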
# Coupling enz = qHTS Assay for Inhibitors of Fructose-1,6-bisphosphate Aldolase from Giardia Lamblia: Coupling assay counterscreen | coupling enzyme system counterscreen, AmpLite Red fluorescence | AID 2472, 2010 | activity change, negative = inhibition, % at 58.2 µM, hits read low | 290,000 compounds, 0.67% hits; in the data active means activity change below about -30%
#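 Coupling enzymes only (glyceraldehyde-3-phosphate) + compound, at 57.5 uM final, 10 min RT; add substrate/coupling/AmpLite Red mix, 20 min RT; fluorescence ex 525/em 598 nm. Actives flag coupling-system interference.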
# Tau fibril ThT = qHTS for Inhibitors of Tau Fibril Formation, Thioflavin T Binding; Microtubule-associated protein tau (Homo sapiens), P10636; recombinant tau K18 P301L (four-repeat tau fragment), heparin-induced fibrillization, ThT fluorescence; Potency, µM (top dose mostly 57.4 µM), actives largely listed as inhibitors; 270,000 compounds, 2.1% hits; AID 1460, 2008; further: nearly all actives have a fitted effect of over 55% in size
#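 In this qHTS, human K18 P301L tau is incubated with compound and heparin for 6 hr at 37 C, and Thioflavin T fluorescence then reports fibril load.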
# Hits are given with their value; - = inactive; ? = inconclusive; . = not tested or not shown; [ ] = dose if it differs, or a comment. Compounds with a hit are over-represented: about 11% of the library has one in this group of screens. Unless noted, the call rests on the fitted dose curve; in most records, active means well fitted curve in the direction sought with a large enough effect; inconclusive means small, poorly fitted or top-dose-only effect, or another doubt; inactive means no such curve, though single readings can be large; an effect the other way counts as inactive or inconclusive.
SMILES,G9a block,Tau fluor counter,Tau fibril FP,Sfp inh,Coupling enz,Tau fibril ThT
CCn1nnc2cc(C(=O)Nc3cc(C)ccc3C)ccc21,-,-,-,.,.,-
CCOC(=O)CSc1nc(C)cc(C)n1,?,-,-,-,-,-
O=C(COC(=O)/C=C/c1ccco1)Nc1ccccc1,56.2µM,-,-,-,-,-
Cc1cc(C)c(C#N)c(SCc2ccccc2[N+](=O)[O-])n1,10µM,?,-,-,-,-
CN(Cc1ccc(OCC(O)CN2CCCCC2)cc1)Cc1ccnc2ccccc12 (centres undefined),50µM,-,-,-,-,-
C/C(=N\NC(=O)c1ccc(F)cc1)c1ccccn1,?,.,.,-,-,.
COc1ccc(OC)c2c(=O)cc(C(=O)O)[nH]c12,25µM,.,.,-,-,.
OCC1OC(/C=C\c2ccccc2)C=CC1Oc1ccc2c(c1)OCO2 (centres undefined),.,-[11.6 µM],-[11.6 µM],-,-,?
O=C1CS/C(=N/N=C/c2ccncc2)N1,.,-,-,-,-,-
CCc1ccccc1NCC(=O)Nc1ccc(Cl)c(C(F)(F)F)c1,-,18µM[quencher],?,-,-,-
CCNc1ncc2nc(-c3cc(F)cc(F)c3)c(=O)n(Cc3cccs3)c2n1,-[12.7 µM],.,.,-,-,.
c1ccc2c(c1)OCC(CNCC1COc3ccccc3O1)O2 (centres undefined),.,.,.,-,-,.
O=C(Cn1cnc([N+](=O)[O-])c1)NCCc1ccccc1,28µM,.,.,-,-,.
CC(NS(=O)(=O)c1ccc(Cl)cc1)C(=O)OCC(=O)Nc1ccc(N(C)C)cc1 (centres undefined),2.5µM,.,.,.,.,.
COc1ccc(-c2nnc(SCC(=O)N3CCC(C)CC3)o2)cc1,-,-,-,.,.,-
CN1CCN(C(=O)CSc2nnc(COc3ccc(Cl)cc3)o2)CC1,-,.,.,-,-,.
O=C(Nc1ccc(-c2csnn2)cc1)C(Cl)(Cl)Cl,-,-,-,-,-,-
Cc1ccc(CNC(=O)c2sc3nc4n(c(=O)c3c2C)CCCC4)cc1,?,-,-,.,.,?
CC(C)(C)OC(=O)N1CCC(c2c(C(=O)NCCN3CCOCC3)cnn2-c2ccccc2)CC1,-,-,-,.,.,-
CCc1ccc(CNC(=O)Cc2c(C(=O)O)c(C)cn2C)cc1,-,-,-,.,.,-
CS(=O)(=O)NCCCCCCNS(C)(=O)=O,50µM,-,-,-,-,-
CCOc1cc(CNCCc2ccc(S(N)(=O)=O)cc2)ccc1OCc1ccc(Cl)cc1,-,-,-,8.9µM,-,?
Clc1ccc(CNc2nc(CN3CCOCC3)nc3scc(-c4ccccc4)c23)cc1,?,-,-,56µM,-,?
COc1cc(OC)c(OC)cc1CN1CCN(Cc2cccc(F)c2)CC1,?,.,.,-,-,.
N#Cc1ccc(C(=O)OCC(=O)NC2CCCC2)cc1,45µM,.,.,-,-,.
SMILES,G9a block,Tau fluor counter,Tau fibril FP,Sfp inh,Coupling enz,Tau fibril ThT
CC(C)(C)c1ccc(-c2n[nH]c(=S)n2C2CCCC2)cc1,7.94µM,-,-,-,-,-
N#C/C(=C\Nc1ccc2c(c1)OCCO2)c1nc(-c2ccccc2)cs1,-,-,-,-,-,-
COCCNC(=O)CNC(c1ccccc1)c1ccccc1,45µM,-,-,45µM,-,-
N#C/C(=C\c1cccc([N+](=O)[O-])c1)C(=O)NCc1cccnc1,-,-,-,?,-,-
CN(C)CCCNc1nc2sc3c(c2c(=O)n1CCc1ccccc1)CCCCC3,45µM,?,-,-,-,-
COc1ccc(CNC(=O)c2sc(=S)n(-c3ccc(OC)cc3)c2N)cc1,?,-,-,20µM,-,-
O=C(NCCc1nc2ccccc2n1Cc1c(F)cccc1Cl)c1ccco1,-,-,-,.,.,-
O=C(CSc1cccc2cccnc12)NCc1ccco1,.,-,-,79µM,-,-
Cc1cccc(N2CCN(c3nc4ccccc4c4nc(-c5ccccc5)nn34)CC2)c1C,-,-,-,.,.,-
Cc1onc(-c2c(F)cccc2Cl)c1C(=O)N1CCSCC1,50.1µM,-,-,-,-,-
O=C(Nc1cccc(-c2csc(Nc3cccc(C(F)(F)F)c3)n2)c1)c1ccccc1,-[12.7 µM],8.9µM[quencher],-,-,-,?
CCOc1ccc(-n2nc3ccc(NC(=O)COc4ccccc4C)cc3n2)cc1,-,-,-,.,.,?
COc1ccc(-c2cn(CCC(=O)NCc3ccc(C)cc3)c(CCN)n2)cc1,-[2.33 µM],.,.,.,.,.
COc1ccccc1NC(=O)Nc1ccc(N2CCOCC2)cc1,32µM,-,-,-,-,?
CCOC(=O)C(=CNNc1ccccc1)C(=O)OCC,2µM,?,-,?,-,?
CNc1oc(Cc2cccc3ccccc23)nc1C#N,?,-,-,-,-,-
COC(=O)c1cc(NC(=O)c2cc(-c3ccc(Cl)cc3)oc2C(F)(F)F)ccc1N1CCOCC1,-,?,-,-,-,.
Cc1cc2ncn(/N=C/c3ccc([N+](=O)[O-])s3)c2cc1C,-,?,-,-,-,?
CN(CC(=O)Nc1ccccc1Br)C(=O)c1ccc2c(=O)n3c(nc2c1)CCC3,-[12.7 µM],.,.,.,.,.
COCCn1c(-c2cccs2)csc1=Nc1cccnc1,?,-,?,?,-,?
O=C(NNS(=O)(=O)c1ccccc1)C1CCN(S(=O)(=O)c2ccccc2)CC1,22µM,-,-,-,-,-
CC(=O)/C(=N\Nc1ccccc1)Sc1nnc(-c2ccccc2)n1-c1ccccc1,10µM,-,-,-,-,-
N#C/C(=N/Nc1ccc(S(=O)(=O)N2CCOCC2)cc1)C(N)=O,-,-,-,-,-,-
COCCNCCCCOc1ccccc1-c1ccccc1,7.08µM,-,-,-,-,-
CCSC(C)CC1CC(=O)CC(=O)C1 (centres undefined),56.2µM,-,-,-,-,?
CCOc1ccc(NC(=O)CN2CCN(CC(=O)c3ccc(OCC)cc3)CC2)cc1,2.8µM,-,-,-,-,-
